This note sets out measurements from PubChem BioAssay (NCATS).

Molecules are shown by their SMILES. Records with an inconclusive call do not appear. Activity calls are given as the source filed them. Unless noted, calls come from the whole dose curve; as a rule, active = well fitted curve in either direction with a large enough effect (not every such curve was filed as active); inconclusive = small, poorly fitted or top-dose-only effect, or another doubt; inactive = flat fitted curve, though single readings scatter.

Test [1] can be described thus: AP1 Signaling Pathway (AID 357).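 Note: ME-180 reporter cells stimulated with EGF at its EC50 level; % is set by controls: 0 for no effect and ±100 for the full control effect.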 The method in brief: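 Modulation of EGF-driven AP-1 transcription was assessed with a beta-lactamase reporter in ME-180 cells. Compound and EC50 EGF were co-incubated 5 hours at 37 °C before 2.5-hour CCF4 loading at room temperature and dual-emission reading.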
For test [2], the target named is Cytochrome P450 1A2 (Homo sapiens) (UniProt P05177). The experiment in a line: p450-cyp1a2 (AID 410; calls by dose curve; note: potency is the fitted concentration of half-maximal effect;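 for activity change, negative = inhibition: -100% = full effect of reference inhibitor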). The essentials: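 Human CYP1A2 (20nM) demethylated Luciferin-ME at its Km (100uM) in 100mM KPO4. After 10 min compound preincubation, NADPH regeneration ran the reaction 60 min at room temperature. Luciferin was read by luminescence, normalized to 57 uM furafylline.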
Cytochrome P450 1A2 (Homo sapiens), sequence (P05177 whole entry, looked up): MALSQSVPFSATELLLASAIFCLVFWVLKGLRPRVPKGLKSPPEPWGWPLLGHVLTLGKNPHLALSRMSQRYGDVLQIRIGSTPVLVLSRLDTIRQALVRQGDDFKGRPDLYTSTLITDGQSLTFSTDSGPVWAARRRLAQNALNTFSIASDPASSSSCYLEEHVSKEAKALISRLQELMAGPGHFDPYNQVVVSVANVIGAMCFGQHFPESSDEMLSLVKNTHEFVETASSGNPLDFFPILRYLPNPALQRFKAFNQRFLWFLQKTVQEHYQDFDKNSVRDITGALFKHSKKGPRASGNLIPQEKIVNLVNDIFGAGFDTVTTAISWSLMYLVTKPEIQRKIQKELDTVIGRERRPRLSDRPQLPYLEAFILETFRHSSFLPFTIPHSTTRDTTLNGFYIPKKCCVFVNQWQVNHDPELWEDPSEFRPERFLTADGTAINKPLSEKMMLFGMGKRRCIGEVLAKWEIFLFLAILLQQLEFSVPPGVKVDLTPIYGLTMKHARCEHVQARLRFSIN

Test [3] can be described thus: NFAT Signaling Pathway (AID 444).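 Note: carbachol stimulus at about its EC50 of 1 µM final; % is set by controls: 0 for no effect and ±100 for the full control effect.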 Conditions: Jurkat NFAT-bla M1, carbachol, beta-lactamase ratio, 5 h; at 17.2 µM (top of the series) unless noted. The essentials: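 Jurkat cells with NFAT-driven β-lactamase reporter and co-expressed M1 receptor, stimulated with carbachol (final 1 uM, ~EC50), compound titration, 5 h at 37 °C. CCF4 loaded 1 h at RT; 460/530 nm ratio gave %activity and AC50.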

A short description of test [4]: Stat Signaling Pathway (AID 446).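 Note: ME-180 cervical cancer cells given 40 pM IL-6 alongside compound; SIE-controlled beta-lactamase reporter measured as 460/530 nm FRET emission ratio; % is set by controls: 0 for no effect and ±100 for the full control effect.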 The essentials: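 Reporter line: ME-180 cervical carcinoma, SIE-beta-lactamase. Treatment: compound with 40 pM IL-6, 5 hrs, 37 C, in low-serum OPTI-MEM with 10 mM HEPES pH 7.3. Detection: 460/530 nm fluorescence.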
The target of test [5] is Glucocorticoid receptor (Homo sapiens) (UniProt P04150). As to the kind of experiment: GR-GFP Redistribution (AID 450;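 active = compounds whose dose series gives a full or clear partial fitted curve of increased nuclear translocation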; note: potency is the fitted concentration of half-maximal effect). Conditions: U2OS GR-GFP nuclear translocation, laser cytometry, 2 h.
Glucocorticoid receptor (Homo sapiens), sequence (P04150 whole entry, looked up, the tested form may be a part): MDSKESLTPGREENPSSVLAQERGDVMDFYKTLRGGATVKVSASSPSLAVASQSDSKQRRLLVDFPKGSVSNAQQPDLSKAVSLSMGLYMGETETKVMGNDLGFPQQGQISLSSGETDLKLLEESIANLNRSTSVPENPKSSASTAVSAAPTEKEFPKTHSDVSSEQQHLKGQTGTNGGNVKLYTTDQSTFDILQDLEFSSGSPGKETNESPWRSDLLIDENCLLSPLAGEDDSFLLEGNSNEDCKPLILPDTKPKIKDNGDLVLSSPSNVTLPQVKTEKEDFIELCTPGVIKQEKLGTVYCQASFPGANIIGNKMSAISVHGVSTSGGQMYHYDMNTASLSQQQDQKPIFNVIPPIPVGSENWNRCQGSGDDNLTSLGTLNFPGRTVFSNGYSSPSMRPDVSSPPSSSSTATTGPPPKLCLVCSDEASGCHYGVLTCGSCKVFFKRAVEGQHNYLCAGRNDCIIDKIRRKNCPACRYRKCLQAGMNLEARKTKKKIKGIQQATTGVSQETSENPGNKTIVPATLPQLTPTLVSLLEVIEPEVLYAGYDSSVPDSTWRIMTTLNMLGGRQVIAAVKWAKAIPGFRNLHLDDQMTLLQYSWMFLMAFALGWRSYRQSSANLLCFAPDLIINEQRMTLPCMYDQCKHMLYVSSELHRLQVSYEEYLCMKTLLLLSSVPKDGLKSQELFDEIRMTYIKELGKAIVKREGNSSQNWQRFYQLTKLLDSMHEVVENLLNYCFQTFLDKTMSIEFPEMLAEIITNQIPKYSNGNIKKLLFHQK
In test [6] the target is Mitogen-activated protein kinase 10 (Mus musculus) (UniProt Q61831). The experiment in a line: JNK3 AlphaScreen Assay (AID 530).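 Note: kinase came from lysate of stimulated human HepG2 cells; signal reports phosphorylation of biotinylated GST-cJun 1-79 at Ser73 with 10 µM ATP; % is set by controls: 0 for no effect and ±100 for the full control effect.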 The method in brief: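 qHTS format: compounds tested as titrations against IL-1beta/TNF-alpha-activated HepG2 lysate JNK3 with biotin-GST-cJun substrate and 10 uM ATP at room temperature. Loss of anti-phospho-cJun AlphaScreen signal indicates inhibition.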

Test [7] has as its target 3',5'-cyclic-AMP phosphodiesterase 4B (Homo sapiens) (UniProt Q07343). As to the kind of experiment: qHTS Assay for Inhibitors of PDE-IV (AID 607; active = well fitted activation curve with a large enough effect in the main read-out, with a control signal flat, not every such curve was filed as active; note: % of control where 0% means no effect). The method in brief:
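Cell-based read-out of cAMP via a modified cyclic nucleotide-gated channel and membrane potential dye (535/590 nm) in HEK293 cells expressing PDE4 endogenously. Compounds tested up to 22.9 uM final; 100 uM RO 20-1724 reference.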

Test [8] can be described thus: qHTS Assay for Lipid Storage Modulators (AID 1519; calls by dose curve). Conditions: Drosophila S3 cells, BODIPY lipid droplet/cell ratio, laser cytometry, cells loaded with oleic acid. The essentials:
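Cells seeded at 5,000 per well were treated with compounds over a concentration series and loaded with oleic acid (400 uM, as added). Lipid droplet fluorescence (488 nm excitation, 500-530 nm channel) was read by laser-scanning cytometry and normalized to 20 uM Triacsin C.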

The target in test [9] is Glucocorticoid receptor (Homo sapiens) (UniProt P04150). As to the kind of experiment: GR-EFC Redistribution (AID 451; calls by dose curve; note: potency is the fitted concentration of half-maximal effect). Conditions: CHO-K1 GR-EFC translocation, beta-gal luminescence, 2 h. The method in brief:
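CHO-K1 cells expressing nuclear EA and GR-ED fragments of b-gal; compounds titrated up to 46 uM final, 2 h at 37 C. GR nuclear translocation read as complemented b-gal luminescence after 1 h RT detection.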

Test [10] has as its target Ubiquitin carboxyl-terminal hydrolase 1 (Homo sapiens) (UniProt O94782). The experiment in a line: Inhibitors of USP1/UAF1: Pilot qHTS (AID 504865; active = well fitted curve in the direction sought with a large enough effect; an effect the other way counts as inactive or inconclusive;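 note: rhodamine fluorescence freed from ubiquitin-rhodamine substrate followed over time; top concentration of the series differs between compounds; % is set by controls: 0 for no effect and ±100 for the full control effect; nearly all actives have a fitted effect of over 35% in size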). The method in brief: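 USP1/UAF1 complex (1nM) preincubated with compound 15 min at room temperature, then Ub-Rho substrate (150nM final) added. Fluorescence read kinetically at 480/540 nm, 6 reads every 60 seconds. Buffer: 50mM HEPES pH 7.8, 0.5mM EDTA, 0.1 mg/ml BSA, 1mM TCEP, 0.01% Tween-20.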

For test [11], the target named is ATP-dependent 6-phosphofructokinase (Trypanosoma brucei brucei) (UniProt O15648). The experiment in a line: qHTS Assay to Find Inhibitors of T. brucei phosphofructokinase: hit validation (AID 492961; active = well fitted curve in the direction sought with a large enough effect; an effect the other way counts as inactive or inconclusive; note: % is set by controls: 0 for no effect and ±100 for the full control effect). The essentials:
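Luminescence from ADP-Glo reports ADP generated as T. brucei PFK (1.25 nM) phosphorylates 0.5 mM fructose-6-phosphate using 0.1 mM ATP. Reactions ran 45 min at room temperature, pH 8.0.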

The target in test [12] is Luciferin 4-monooxygenase (Photinus pyralis) (UniProt P08659). As to the kind of experiment: Biochemical firefly luciferase enzyme assay for NPC (AID 624030; active = well fitted curve in the direction sought with a large enough effect; an effect the other way counts as inactive or inconclusive;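 note: purified P. pyralis luciferase at 10 nM with luciferin and ATP substrate; 0% = DMSO and -100% = full luciferase inhibition by PTC124 control; nearly all actives have a fitted effect of over 70% in size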). The method in brief:
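Purified P. pyralis luciferase at 10 nM in 50 mM Tris Acetate (final), luminescence read within 5 minutes of enzyme addition to compounds. Activity normalised to PTC124 versus DMSO; concentration-response curves classed by r2, magnitude and activity.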

The nature of test [13]: qHTS profiling for inhibitors of Plasmodium falciparum proliferation (AID 504749; active = well fitted curve in the direction sought with a large enough effect; an effect the other way counts as inactive or inconclusive;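 note: 0% = DMSO vehicle and full inhibition = artemisinin control; nearly all actives have a fitted effect of over 60% in size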). Conditions: P. falciparum in erythrocytes, SYBR Green DNA, 72 h, at 12.8 µM (top of the series). The essentials: (§1)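 Readout was DNA-dye fluorescence from lysed cultures, ex 485/em 535 nm. Parasitized red cells had grown 72 h with compound; data scaled between 0.29 uM artemisinin and DMSO wells and corrected using vehicle-only plates.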

For a further test, the system named is 3D7. Described as above. Conditions: P. falciparum in erythrocytes, SYBR Green DNA, 72 h; series mostly up to 12.8 µM. The method in brief: as §1
The subject of another test is C2A. The description is as above. Conditions: P. falciparum in erythrocytes, SYBR Green DNA, 72 h; series mostly up to 12.8 µM. The method in brief:
as §1

In a further test the test system is CP217. The description is as above. Conditions: P. falciparum in erythrocytes, SYBR Green DNA, 72 h; series mostly up to 12.8 µM. The essentials: as §1
The next test deals with CP250. The description is as above. Conditions: P. falciparum in erythrocytes, SYBR Green DNA, 72 h; series mostly up to 12.8 µM. The method in brief:
as §1

The subject of another test is FAB9. The test is described as above. Conditions: P. falciparum in erythrocytes, SYBR Green DNA, 72 h; series mostly up to 12.8 µM. The method in brief: as §1
Another test has as its system PC49. Described as above. Conditions: P. falciparum in erythrocytes, SYBR Green DNA, 72 h; series mostly up to 12.8 µM. The essentials:
as §1

Setting [14] is: measured here: cell count channel max response.
Setting [15] is: measured here: lipid channel max response.

Ubiquitin carboxyl-terminal hydrolase 1 (Homo sapiens), sequence (O94782 whole entry, looked up): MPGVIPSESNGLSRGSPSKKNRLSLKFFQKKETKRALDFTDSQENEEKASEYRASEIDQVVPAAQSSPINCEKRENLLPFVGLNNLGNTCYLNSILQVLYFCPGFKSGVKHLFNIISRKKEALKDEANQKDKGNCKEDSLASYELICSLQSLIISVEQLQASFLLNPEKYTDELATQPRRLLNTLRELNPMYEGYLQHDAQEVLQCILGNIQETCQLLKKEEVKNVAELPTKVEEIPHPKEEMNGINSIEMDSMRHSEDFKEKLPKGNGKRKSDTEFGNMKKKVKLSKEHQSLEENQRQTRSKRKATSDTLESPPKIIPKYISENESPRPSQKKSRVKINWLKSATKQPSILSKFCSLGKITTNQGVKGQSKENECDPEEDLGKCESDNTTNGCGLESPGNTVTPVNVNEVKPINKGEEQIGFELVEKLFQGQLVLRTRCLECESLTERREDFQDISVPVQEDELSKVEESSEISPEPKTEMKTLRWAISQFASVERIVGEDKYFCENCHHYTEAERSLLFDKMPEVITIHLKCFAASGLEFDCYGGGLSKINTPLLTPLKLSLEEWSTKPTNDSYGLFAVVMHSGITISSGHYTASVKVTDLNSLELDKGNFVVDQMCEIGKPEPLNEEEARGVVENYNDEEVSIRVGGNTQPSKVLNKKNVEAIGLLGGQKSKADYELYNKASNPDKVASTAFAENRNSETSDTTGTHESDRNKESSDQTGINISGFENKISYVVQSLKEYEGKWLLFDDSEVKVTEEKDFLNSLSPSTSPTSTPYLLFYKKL
3',5'-cyclic-AMP phosphodiesterase 4B (Homo sapiens), sequence (Q07343 whole entry, looked up): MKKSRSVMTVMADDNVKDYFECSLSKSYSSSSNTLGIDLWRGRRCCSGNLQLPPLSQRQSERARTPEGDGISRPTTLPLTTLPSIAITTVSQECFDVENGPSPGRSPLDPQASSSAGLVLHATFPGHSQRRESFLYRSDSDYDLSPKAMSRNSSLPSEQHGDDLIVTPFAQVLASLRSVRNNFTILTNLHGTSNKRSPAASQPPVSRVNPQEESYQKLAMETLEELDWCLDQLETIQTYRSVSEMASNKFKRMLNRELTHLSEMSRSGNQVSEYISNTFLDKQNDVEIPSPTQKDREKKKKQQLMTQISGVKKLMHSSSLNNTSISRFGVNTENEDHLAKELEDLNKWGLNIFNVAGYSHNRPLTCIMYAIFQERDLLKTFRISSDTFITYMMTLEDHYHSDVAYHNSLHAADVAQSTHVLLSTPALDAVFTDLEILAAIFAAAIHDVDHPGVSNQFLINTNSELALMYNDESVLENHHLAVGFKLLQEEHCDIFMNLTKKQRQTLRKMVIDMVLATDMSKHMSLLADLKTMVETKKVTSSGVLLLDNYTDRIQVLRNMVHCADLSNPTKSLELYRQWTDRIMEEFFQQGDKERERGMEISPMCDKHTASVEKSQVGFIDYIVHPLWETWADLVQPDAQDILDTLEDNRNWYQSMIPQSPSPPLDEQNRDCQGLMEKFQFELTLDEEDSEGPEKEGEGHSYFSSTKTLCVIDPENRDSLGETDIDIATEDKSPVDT
Luciferin 4-monooxygenase (Photinus pyralis), sequence (P08659 whole entry, looked up): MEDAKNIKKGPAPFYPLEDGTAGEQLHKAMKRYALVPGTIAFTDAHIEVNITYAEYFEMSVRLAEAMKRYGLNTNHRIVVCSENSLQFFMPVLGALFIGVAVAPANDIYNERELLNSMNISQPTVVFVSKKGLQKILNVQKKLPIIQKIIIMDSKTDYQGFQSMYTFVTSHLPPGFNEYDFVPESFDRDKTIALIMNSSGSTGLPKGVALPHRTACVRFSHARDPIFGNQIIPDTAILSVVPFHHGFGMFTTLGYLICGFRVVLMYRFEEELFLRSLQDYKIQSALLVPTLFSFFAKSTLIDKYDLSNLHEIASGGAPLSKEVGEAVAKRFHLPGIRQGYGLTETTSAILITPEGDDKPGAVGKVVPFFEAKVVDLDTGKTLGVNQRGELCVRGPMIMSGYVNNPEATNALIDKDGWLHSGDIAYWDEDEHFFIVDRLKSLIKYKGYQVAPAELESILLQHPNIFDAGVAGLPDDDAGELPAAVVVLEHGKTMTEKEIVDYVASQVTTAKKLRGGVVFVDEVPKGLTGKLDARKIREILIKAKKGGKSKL
ATP-dependent 6-phosphofructokinase (Trypanosoma brucei brucei), sequence (O15648 whole entry, looked up): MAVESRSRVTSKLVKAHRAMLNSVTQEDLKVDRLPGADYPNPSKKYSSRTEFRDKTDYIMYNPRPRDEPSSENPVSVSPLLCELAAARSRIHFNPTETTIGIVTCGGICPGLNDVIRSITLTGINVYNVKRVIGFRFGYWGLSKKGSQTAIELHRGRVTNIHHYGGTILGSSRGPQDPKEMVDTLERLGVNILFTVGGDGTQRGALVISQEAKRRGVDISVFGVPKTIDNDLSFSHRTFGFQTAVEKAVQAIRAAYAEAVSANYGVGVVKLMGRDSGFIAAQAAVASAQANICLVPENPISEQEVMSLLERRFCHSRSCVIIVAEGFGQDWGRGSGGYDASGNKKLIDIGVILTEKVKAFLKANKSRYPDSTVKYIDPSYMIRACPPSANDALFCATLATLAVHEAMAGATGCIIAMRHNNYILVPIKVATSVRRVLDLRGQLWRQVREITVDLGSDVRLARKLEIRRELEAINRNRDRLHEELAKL

Regarding `CN[C@]1(C)[C@H]2CC[C@@H](C2)C1(C)C`, the outcome in [1], in test [4] and in test [7] was inactive. For the same molecule, the Potency result in [2] and in test [6] was “inactive” in each case. Further, the activity change, negative = inhibition in [3] was -19.7% (inactive); in [8] (at 25.7 µM (top of the series)) it was -3.7% (inactive). Besides, the Potency in test [5] is > 20.6 µM (inactive). In addition, the max response is -12.2% in test [8] (setting [14]) and -14.5% in test [8] (setting [15]).
Regarding `COc1c2c(nc3ccccc13)O[C@H]([C@@](C)(O)CO)C2`, the molecule was classed as inactive in test [1], in [4] and in [7]. Further, the Potency in [2] is 12.6 µM (active); in [9], > 20.6 µM (inactive). For the same molecule, the activity change, negative = inhibition in test [3] was -17.9% (inactive); in [8] (at 25.7 µM (top of the series)) it was 1.14% (inactive). Moreover, the Potency result in [6] and in test [10] was “inactive” each time. In addition, the max response is -17.8% in test [8] (setting [14]) and -15.2% in [8] (setting [15]).
Take `Cc1noc(C)c1-c1nc(Nc2ccncc2)c2ccccc2n1`: the result in test [1] and in [4] was inactive. In addition, the figures for the Potency in test [2], in test [5] and in test [9] were 0.1 µM (active), > 46 µM (inactive) and > 46 µM (inactive), respectively. Further, the activity change, negative = inhibition in [3] was -11.9% [at 7.69 µM] (inactive); in [8] (at 57.5 µM (top of the series)), -8.29% (inactive). In addition, the max response was -5.56% in test [8] (setting [14]) and -10.6% in test [8] (setting [15]).
With `CN(C)CCn1nnnc1SCC1=C(C(=O)O)N2C(=O)[C@@H](NC(=O)Cc3csc(N)n3)[C@@H]2SC1`, the molecule was classed as inactive in [1], in [4], in [7] and in test [11]. Further, the Potency entry (in [2]; in [6]; in [10]; in [12]; in the test on 3D7; with C2A) was “inactive” in each case. The Potency result in the test with CP217, in the test on CP250, in the test with FAB9 and in the test on PC49 was “inactive” throughout. In addition, the activity change, negative = inhibition is -2.63% (inactive) in test [3] and -0.351% (inactive) in test [8] (at 25.7 µM (top of the series)). Moreover, the Potency in test [9] is > 20.6 µM (inactive). For the same molecule, the max response in [8] (setting [14]) was -8.06%; in test [8] (setting [15]), -8.86%. Besides, the activity, negative = inhibition was 0.61% (inactive) in [13] (parasite line A) and 1.06% (inactive) in test [13] (parasite line B).
Take `Nc1c(O)cccc1C(=O)C[C@@H](N)C(=O)O`: the call in test [1], in test [4] and in [7] was inactive. The Potency entry in test [2] and in test [6] was “inactive” in each case. Also, the results for the activity change, negative = inhibition in test [3] and in test [8] (at 25.7 µM (top of the series)) were -7.19% (inactive) and -1.89% (inactive), respectively. Also, the Potency in test [5] and in test [9] was > 20.6 µM (inactive) each time. The max response in [8] (setting [14]) is -4.16%; in test [8] (setting [15]), -9.91%.
In the case of `CC(=O)N[C@H](CS)C(=O)O`, the call in test [1], in [4] and in [7] was inactive. For the same molecule, the Potency entry in test [2] and in test [10] was “inactive” in each case. Also, the results for the activity change, negative = inhibition in [3] and in test [8] (at 57.5 µM (top of the series)) were -2.14% [at 38 µM] (inactive) and 4.08% (inactive), respectively. Also, the Potency in test [5] is > 46 µM (inactive). Besides, the values for the max response in test [8] (setting [14]) and in test [8] (setting [15]) were 2.82% and 18.6%, respectively.
For `C[C@@]12CC3CC(N)(C1)C[C@@](C)(C3)C2`, the molecule was called inactive in [1], in test [4] and in test [7]. Also, the Potency entry in [2], in test [6] and in test [10] was “inactive” throughout. Also, the figures for the activity change, negative = inhibition in [3] and in test [8] (at 25.7 µM (top of the series)) were -7.73% (inactive) and -4.9% (inactive), respectively. The Potency in [5] was > 20.6 µM (inactive). Also, the figures for the max response in [8] (setting [14]) and in test [8] (setting [15]) were -3.32% and -3.78%, respectively.
Turning to `CCC(=O)O[C@@]1(C(=O)CCl)[C@@H](C)C[C@@H]2[C@H]3CCC4=CC(=O)C=C[C@@]4(C)[C@]3(F)[C@@H](O)C[C@@]21C`, the call in test [1], in test [4] and in test [7] was inactive. Moreover, the Potency entry in test [2] and in test [6] was “inactive” each time. Further, the figures for the activity change, negative = inhibition in test [3] and in test [8] (at 25.7 µM (top of the series)) were -1.76% (inactive) and -3.93% (inactive), respectively. The Potency in [5] is 0.000621 µM (active). Besides, the max response in test [8] (setting [14]) was -18.1%; in test [8] (setting [15]) it was -15.8%.
